Assay results: ChEMBL document CHEMBL3988442, “University of Dundee, Small-Polar-MMV Screening Library” (2021)

What follows are compounds tested against Shiga toxin 2 (Escherichia coli O157:H7) (UniProt P09385+P09386) (assay: E. coli 0.157:H7 Shiga Toxin SOP - stx2 screening assay). Conditions: 30 µM.
Type: functional
Set-up: scale not given: direction of the effect not stated beside the values

SMILES	Percent Effect
c1cnn(CC2CN(CCc3ccncc3)CCO2)c1 (stereo not given)	17.1%
Cn1cnc2c1CCN(Cc1noc(-c3ccccc3)n1)C2	12.6%
Cc1ccc(CNC2CCN(CCc3ccncc3)CC2)cc1C	-49.6%
Cc1cc(CN2CCN(CCOc3cccc(C#N)c3)CC2)no1	20.5%
CC(=O)NC(C)(C)C(=O)Nc1ncc(Cc2ccc(C)c(F)c2)s1	-15.4%
CC1=Nc2c(c(=O)[nH]n2C(C)C)C(c2ccc(F)c(F)c2)S1 (stereo not given)	22.2%
COc1ncccc1C(=O)N1CCN(C(=O)Cc2ccccn2)CC1	-53.3%
O=C(c1cccs1)N1CCC2(C1)c1ccccc1S(=O)(=O)N2CC1CC1 (stereo not given)	6.62%
Cc1nn(C)c(C)c1NC(=O)CN1CCc2c(nc(C3CC3)n2C)C1	-17.4%
CC(O)CN(CC(=O)NC(=O)NCC(F)(F)F)c1ccccc1 (stereo not given)	29.2%
Cc1cn2nc(N3CCCC3CC(C)(C)C)sc2n1 (stereo not given)	22.9%
O=C(C1CCOCC1)N1CCC2(CC1)CC(Oc1ccccc1)CO2 (stereo not given)	25.7%
Cc1cc(C2CCCN(C(=O)c3cnccn3)C2)ccn1 (stereo not given)	-14.3%
O=C(c1cnc(-c2cccs2)s1)N1CCCC(n2cccn2)C1 (stereo not given)	17.4%
c1ncn(CC2CN(Cc3noc(C4CC4)n3)CCO2)n1 (stereo not given)	-20.8%
CN(Cc1ccc(F)cc1)C(=O)NCc1nnc2n1CCCCC2	-16.9%
COc1ccc2c(c1)CC(NC(=O)NCc1cccs1)CO2 (stereo not given)	-8.88%
c1cc2n(n1)CC(CNCc1ccc(OC3CCCCC3)nc1)CN2 (stereo not given)	-39.3%
C[C@@H]1C(=O)NC[C@H]2CN(CCc3ccccc3)C[C@H]21	-4.99%
CCS(=O)(=O)N1CCc2ccc(NC(=O)Nc3ccc(F)cc3F)cc21	-10.5%

SMILES	Percent Effect
Cc1ccc(NC2CCN(C(=O)c3cc(C(N)=O)cs3)CC2)nn1	3.48%
COc1ccc(COCC(O)CNC(=O)c2cccnc2)cc1 (stereo not given)	-12.2%
c1cnnc(N2CCCC2CNc2ncnc3ccccc23)c1 (stereo not given)	-33.7%
OC(COCc1cccs1)CN1CCC(c2ccn[nH]2)CC1 (stereo not given)	-8.34%
CC(C)Oc1ncccc1CNC(=O)c1cc[nH]n1	18.4%
CCN1CCN(C2CCN(Cc3noc(C)n3)CC2)C1=O	-25.5%
COCC1c2nnn(CC3CC3)c2CCN1C(=O)c1ccnnc1 (stereo not given)	-8.58%
CC(=O)N1CCC2(CC1)CC[C@@]1(C(=O)N(C)C)CN(S(C)(=O)=O)C[C@@H]21	-10.1%
COCc1ccccc1CNCc1c(C)nn(C)c1N(C)C	22.6%
CCCn1ccc(C(=O)N2CCC(C)CC2)n1	-27.6%
COCc1cccc(CNC(=O)CN2CCCC2c2noc(C)n2)c1 (stereo not given)	14.4%
CC(=O)N1CCCC1c1nnc2n1CCCCC2 (stereo not given)	0.261%
COC(=O)c1ccc(C(=O)NS(=O)(=O)c2cncc(Br)c2)cc1	8.86%
Cc1cc2c(cc1C)C(NCc1nnc3n1CCCCC3)CCCO2 (stereo not given)	-2.95%
O=C(NCCCn1cccn1)C1(c2ccc(F)cc2)CC1	-6.77%
Cc1ccc(-c2cc(N)c(=O)n(CC(=O)NC3CCCCC3)n2)s1	13.1%
c1cnc(-c2nc(CN3CCC(c4ccn[nH]4)CC3)cs2)nc1	-11.4%
COc1cc(N2C[C@@H]3COC[C@]3(COc3cccnc3)C2)ncn1	-5.75%
CC(CN1CCN(C)CC1)NC(=O)c1cc(Cl)c2c(c1)OCO2 (stereo not given)	-0.562%
OC(COc1ccccc1)CN1CCc2c(ncn2C2CC2)C1 (stereo not given)	-25.6%
